PrPC TRFRET = inhibitors of human cell surface prion protein PrPC, primary screen, cell-based, TR-FRET. AID 720596, 2013. hit rate 0.43% among 370,000. Major prion protein (Homo sapiens), P04156. TR-FRET read-out. inhibition, % at 13.8 µM; in the data active = inhibition above about 24%
3CLpro inhibitor = SARS-CoV 3CLpro protease inhibitors, primary screen, biochemical, quenched FRET; inhibition, % at 6 µM; recombinant SARS-CoV 3CLpro, quenched FRET peptide cleavage; AID 1706, 2009; hit rate 0.14% among 290,000; in the data active = inhibition above about 12%
GDH-TPI counter-1 = GDH-TPI coupling enzyme inhibitors, primary screen, artefact control for M. tuberculosis FBA inhibitor project, biochemical, absorbance, full deck; AID 588335, 2011; GDH-TPI coupled enzyme counterscreen, NADH absorbance; inhibition, % at 4.8 µM; hit rate 1.2% among 360,000; in the data active = inhibition above about 30%
FBA Mtb inh = Mtb FBA enzyme inhibitors, primary screen, biochemical, fluorescence, strain H37Rv | Fructose-bisphosphate aldolase (Mycobacterium tuberculosis (strain ATCC 25618 / H37Rv)), … | purified M. tuberculosis FBA, fluorescence read-out | inhibition, % at 1 µM | hit rate 2.3% among 360,000 | AID 588726, 2011
Target sequence (P9WQA3 whole entry, looked up): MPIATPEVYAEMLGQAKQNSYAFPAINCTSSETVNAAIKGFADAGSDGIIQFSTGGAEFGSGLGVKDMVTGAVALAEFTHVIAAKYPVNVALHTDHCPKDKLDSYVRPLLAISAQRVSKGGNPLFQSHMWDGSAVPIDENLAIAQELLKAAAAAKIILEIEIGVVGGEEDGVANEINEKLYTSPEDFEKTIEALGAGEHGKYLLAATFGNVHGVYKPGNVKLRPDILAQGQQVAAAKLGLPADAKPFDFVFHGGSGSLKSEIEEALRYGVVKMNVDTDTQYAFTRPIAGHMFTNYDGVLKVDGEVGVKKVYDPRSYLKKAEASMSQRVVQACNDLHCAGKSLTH
BH1578 lux ind = inducers of Vibrio cholerae quorum light production without autoinducers, primary screen, BH1578 luxS cqsA deficient, single point. V. cholerae BH1578 lux reporter, luminescence, 6 h. activation, % at 18.7 µM. hit rate 0.16% among 350,000. AID 588436, 2011; in the data active = activation mostly above about 9.7%, no sharp cut-off
Mtb FBA inh conf = M. tuberculosis aldolase blockers, biochemical, fluorescence, strain H37Rv, confirmation. purified M. tuberculosis FBA, fluorescence read-out. shares compounds with FBA Mtb inh. inhibition, % at 1 µM. hit rate 78% among 5,600
GDH-TPI counter-2 = GDH-TPI coupling enzyme inhibitors, artefact control for M. tuberculosis FBA inhibitor project, biochemical, fluorescence, high throughput; shares compounds with FBA Mtb inh; GDH-TPI coupled enzyme counterscreen; inhibition, % at 1 µM; hit rate 81% among 5,600; in the data active = inhibition above about 10%
GDH-TPI DR = GDH-TPI coupling enzyme inhibitors, dose response, artefact control for M. tuberculosis FBA inhibitor project, biochemical, fluorescence, IC50; shares compounds with FBA Mtb inh; GDH-TPI coupled enzyme assay, artifact counterscreen; IC50, µM; hit rate 79% among 170; AID 652145, 2013; call rule not given here
Large screens that a line does not name were inactive (follow-up assays come after a bar, where shown). An excerpt weighted towards active compounds, which were near 3.9% of everything screened. Cut-off read from the data, not from the text of the source, unless noted: active = inhibition above about 27%; inactive = the rest.

Cc1ccccc1S(=O)(=O)N1CCCc2nc(-c3ccc(F)cc3)ccc21	none (no result: 3CLpro inhibitor, GDH-TPI counter-1, FBA Mtb inh, BH1578 lux ind)
COc1cccc(/C=N/NC(=O)Cn2cnc3c2c(=O)n(C)c(=O)n3C)c1OC	FBA Mtb inh 30 | Mtb FBA inh conf inactive | GDH-TPI counter-2 inactive
COc1ccc2c(c1)oc(=O)c1ccccc12	FBA Mtb inh 88 | Mtb FBA inh conf 41 | GDH-TPI counter-2 31
Cc1c(CC(=O)N2CCN(C(=O)C3COc4ccccc4O3)CC2)c(=O)oc2cc(O)c(Cl)cc12 (centres undefined)	none (no result: FBA Mtb inh)
CC(OC(=O)C1CCN(c2ccc(C(F)(F)F)cn2)CC1)C(=O)Nc1cccc([N+](=O)[O-])c1 (centres undefined)	none (no result: 3CLpro inhibitor)
COc1ccc(C2Nc3ccccc3C(=O)N2Cc2ccc(C)o2)cc1COc1c(C)cccc1C (centres undefined)	none (no result: 3CLpro inhibitor, GDH-TPI counter-1, FBA Mtb inh, BH1578 lux ind)
CC(CCC(=O)O)C1CCC2C3CC(O)C4CC(O)CC[C@]4(C)C3CCC12C (some centres undefined)	none (no result: 3CLpro inhibitor)
CN(C)/C=N/c1nc2nccc(-c3cccc(Cl)c3)n2n1	FBA Mtb inh 34 | Mtb FBA inh conf inactive | GDH-TPI counter-2 inactive | GDH-TPI DR 2.2
CC1=CC2=NCC(O)CN2C=C1 (centres undefined)	FBA Mtb inh 28 | Mtb FBA inh conf inactive | GDH-TPI counter-2 inactive | GDH-TPI DR 9.3
CN(CC(=O)Nc1ccccc1C(F)(F)F)C(=O)c1cc([N+](=O)[O-])ccc1N1CCOCC1	none
COc1ccc2oc(C(=O)OCC(=O)N3CCC(C)CC3)c(C)c2c1	FBA Mtb inh 44 | Mtb FBA inh conf inactive | GDH-TPI counter-2 inactive
COc1ccc(S[C@]2(C(=O)N3CCOCC3)CC(=O)N[C@@H]2c2ccc(OC)cc2)cc1	none (no result: 3CLpro inhibitor, GDH-TPI counter-1, FBA Mtb inh, BH1578 lux ind)
Nc1cc2nc[nH]c2cc1N	FBA Mtb inh 32 | Mtb FBA inh conf 55 | GDH-TPI counter-2 51
COC(=O)C1C(=O)N(S(=O)(=O)c2ccc([N+](=O)[O-])cc2)c2ccccc21 (centres undefined)	none (no result: 3CLpro inhibitor, GDH-TPI counter-1, FBA Mtb inh, BH1578 lux ind)
CCOC(=O)N1CCN(C(=O)c2cnn3c(C)c(Cc4ccc(C)cc4)c(C)nc23)CC1	FBA Mtb inh 34 (no result: PrPC TRFRET) | Mtb FBA inh conf 115 | GDH-TPI counter-2 92
Cc1ccc(-c2nc(C#N)c(N3CCC(C)CC3)o2)cc1	FBA Mtb inh 67 | Mtb FBA inh conf 61 | GDH-TPI counter-2 58
Cc1nc2c(C)cccn2c(=O)c1NC(=O)c1ccco1	none (no result: 3CLpro inhibitor)
Cc1cc2nc(-c3ccc(SCC(=O)NC(C)C)nc3)[nH]c2cc1C	none (no result: PrPC TRFRET, GDH-TPI counter-1, FBA Mtb inh, BH1578 lux ind)
O=C(O)Cn1c(-c2ccccc2)cc2ccccc21	FBA Mtb inh 47 | Mtb FBA inh conf 104 | GDH-TPI counter-2 95
CC(=O)/C(N=Nc1nc2c([nH]1)c(=O)n(C)c(=O)n2C)=C(\C)O	none
COc1ccc(CCn2c(=N)c(C(=O)NCC3CCCO3)cc3c(=O)n4ccccc4nc32)cc1 (centres undefined)	none
Cc1nc2scc(C)n2c(=O)c1S(=O)(=O)NC(C)c1ccccc1 (centres undefined)	FBA Mtb inh 37 | Mtb FBA inh conf 40 | GDH-TPI counter-2 37
O=[N+]([O-])c1ccc(N2CCCC2)c([N+](=O)[O-])c1	FBA Mtb inh 29 (no result: 3CLpro inhibitor) | Mtb FBA inh conf 182 | GDH-TPI counter-2 123
CCN1/C(=C/C=C/c2sc3ccccc3[n+]2CC)Sc2ccccc21	none (no result: PrPC TRFRET, 3CLpro inhibitor)
COc1ccc(NC(C)=O)cc1NC(C)C(=O)Nc1cccc2ccccc12 (centres undefined)	none
O=C(COc1ccc(-c2nnco2)cc1)Nc1ccc(C(F)(F)F)cc1	none (no result: 3CLpro inhibitor)
O=C1c2cccc3cccc(c23)C(=O)N1CC1CCN(S(=O)(=O)c2ccccc2)CC1	FBA Mtb inh 54.1 (no result: 3CLpro inhibitor) | Mtb FBA inh conf 46.8 | GDH-TPI counter-2 28.6
N#Cc1c(-c2ccccc2F)cc(-c2cccnc2)nc1N	FBA Mtb inh 110 | Mtb FBA inh conf inactive | GDH-TPI counter-2 inactive
CCOC(=O)c1nn(-c2ccc(Cl)cc2)c2nc(-c3ccc(C)cc3)c(C#N)c(=O)n12	none (no result: BH1578 lux ind)
COc1ccc2o/c(=N\O)c(C(=O)Nc3ccc(C)cc3)cc2c1	none
CCOC(=O)Cn1cc(CN2C(C(=O)OC)CN(C3CCCC3)CCS2(=O)=O)nn1 (centres undefined)	none (no result: 3CLpro inhibitor, GDH-TPI counter-1, FBA Mtb inh, BH1578 lux ind)
O=C(NC(CSC(=O)c1ccccc1)C(=O)O)OCc1ccccc1 (centres undefined)	none (no result: 3CLpro inhibitor)
CC(C)c1ccc([C@@H]2O[C@H](CCc3ccccc3)CC3=C2C(=O)OC(C)(C)O3)cc1	none (no result: 3CLpro inhibitor, GDH-TPI counter-1, FBA Mtb inh, BH1578 lux ind)
CC(=O)c1cccc(CN2CCC(n3nccc3NC(=O)c3ccc4c(c3)OCO4)CC2)c1	none
COCCN(CC1CCCN(C2Cc3ccccc3C2)C1)C(=O)CCC(F)(F)F (centres undefined)	none
Cc1cccn2c(=O)c3cc(C(=O)NC4CCCC4)c(=N)n(C4CCCCC4)c3nc12	FBA Mtb inh 67 | Mtb FBA inh conf inactive | GDH-TPI counter-2 inactive | GDH-TPI DR 0.77
COC(=O)[C@]12C[C@H](CC(=O)N3CCC(c4ccccc4)CC3)C(=O)N(CCC3=CCCCC3)C1=C[C@H](C1CCCC1)O[C@@H]2C	none (no result: 3CLpro inhibitor, GDH-TPI counter-1, FBA Mtb inh, BH1578 lux ind)
COc1ccc2c(C)cc(=O)[nH]c2c1	none
CCN=c1scc(-c2ccco2)n1/N=C/c1ccc(O)cc1	none
O=C(Nc1nc2ccccc2[nH]1)c1ccccc1	none
Cc1cc(=O)[nH]c2nc3ccccc3n12	FBA Mtb inh 47 (no result: 3CLpro inhibitor) | Mtb FBA inh conf 76 | GDH-TPI counter-2 60
O=C1c2ccccc2NC(c2ccccn2)N1c1ccccc1F (centres undefined)	FBA Mtb inh 62 | Mtb FBA inh conf active | GDH-TPI counter-2 199
Cc1cc(=O)oc2cc(NC(=O)c3cccc(S(=O)(=O)N(C)C)c3)ccc12	none
O=C(O)/C=C/c1cn(-c2ccccc2)nc1-c1cc2ccccc2o1	FBA Mtb inh 91 | Mtb FBA inh conf active | GDH-TPI counter-2 157
COc1ccccc1S(=O)(=O)N(C)C[C@H]1Oc2cc(Br)ccc2S(=O)(=O)N([C@H](C)CO)C[C@H]1C	none (no result: 3CLpro inhibitor, GDH-TPI counter-1, FBA Mtb inh, BH1578 lux ind)
C=CCNC(=S)NNc1nc2c(c(=O)[nH]1)C1(CCCCC1)Cc1ccccc1-2	none
O=C(Nc1nc2ccccc2[nH]1)c1ccccc1O	FBA Mtb inh 46.9 | Mtb FBA inh conf active | GDH-TPI counter-2 active
CCN(CC(=O)NCc1cccs1)C(=O)/C=C/c1cc(OC)ccc1OC	FBA Mtb inh 37.3 (no result: 3CLpro inhibitor) | Mtb FBA inh conf 154.8 | GDH-TPI counter-2 115.4
COc1ccc(C2Nc3ccccc3C(=O)N2Cc2ccccc2)cc1COc1ccccn1 (centres undefined)	FBA Mtb inh 78 | Mtb FBA inh conf 64 | GDH-TPI counter-2 54
COCCn1cc(C(=O)N2CCN(C)CC2)c2c3ccccc3n(C)c2c1=O	FBA Mtb inh 42 | Mtb FBA inh conf 106 | GDH-TPI counter-2 62
O=C(NCC1CCCO1)c1onc(CSc2ccc(F)c(F)c2)c1C(=O)O (centres undefined)	FBA Mtb inh 45 | Mtb FBA inh conf 92 | GDH-TPI counter-2 61
